HT1080-NT tox = kills 2HG-producing HT-1080-NT fibrosarcoma cells | HT-1080-NT fibrosarcoma viability, CellTiter-Glo ATP luminescence, 48 h | actives 1.6% (n = 360,000) | Potency, µM (titrated, usually from 46.1 µM), without a hit: at the top dose activity, negative = less viability, actives largely listed as cytotoxic;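 further: NT is the 2HG producing partner of a matched IDH1 knockdown line; 0% = DMSO-treated cells and -100% = media-only wells without cells; nearly all actives have a fitted effect of over 55% in size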
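Compounds were tested in concentration-response format on HT-1080-NT cells for 48 hours at 37 degrees C. Cell viability came from CellTiter-Glo luminescence; curves were classified by r2, response magnitude and activity.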
KB-3-1 cytotox = KB-3-1 parental cell cytotoxicity | Potency, µM (top dose mostly 46.1 µM), actives largely listed as cytotoxic | KB-3-1 viability, CellTiter-Glo ATP luminescence, 72 h | AID 1347075 | actives 1.4% (n = 400,000); further: nearly all actives have a fitted effect of over 60% in size
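Using CellTiter-Glo luminescence, growth of non-resistant KB-3-1 adenocarcinoma cells is assessed 72 h after pin-tool compound addition at 37 °C. Normalized responses across the concentration series yield fitted curves.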
TDP1 cell noCPT = qHTS for Inhibitors of human tyrosyl-DNA phosphodiesterase 1 (TDP1): qHTS in cells in absence of CPT. DT40 Tdp1-/- hTDP1 cells, no CPT, ATP luminescence, 48 h. Potency, µM (titrated, usually from 46.2 µM), without a hit: at the highest dose activity change, negative = growth inhibition, most hits filed as inhibitors. actives 15% (n = 420,000). AID 686978, 2013; further: nearly all actives have a fitted effect of over 55% in size
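Camptothecin absent (DMSO only). Human TDP1-complemented DT40 knockout cells, 400 cells/well, 37 °C for minimum 48 hr; ATP measured via CellTiter-Glo, 30 min dark incubation, luminescence.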
HT1080 IDH1KD tx = HT-1080 IDH1 knockdown cell toxicity (counter line) | HT-1080 IDH1 knockdown viability, ATP luminescence, 48 h | actives 2% (n = 360,000) | Potency, µM (doses to about 46.1 µM), for inactives: at the top dose activity, negative = toxicity, actives largely listed as cytotoxic;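 further: 0% = DMSO wells and -100% = cell-free medium wells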
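HT-1080-IDH1KD cells (IDH1 knocked down), 750/well in RPMI with 5% FBS, treated with compound 48 h at 37 degrees C. Viability by CellTiter-Glo luminescence, normalised to DMSO and no-cell wells; concentration-response curves classed.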
KB-V1 MDR tox = kills drug-selected multidrug resistant KB-V1 cells | KB-V1 MDR cells viability, CellTiter-Glo, 72 h | Potency, µM (doses to about 46.1 µM), actives largely listed as cytotoxic | actives 3.4% (n = 400,000) | AID 1347076; further: nearly all actives have a fitted effect of over 60% in size
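Following 72 h at 37 degrees C with compound, KB-V1 cell viability was read by CellTiter-Glo luminescence, medium being phenol-red-free DMEM plus 10% FBS; concentration-response parameters came from normalized, curve-fitted qHTS data.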
DT40 TDP1 CPT = DT40-hTDP1 cell growth loss with CPT; actives 12% (n = 420,000); Potency, µM (titrated, usually from 46.2 µM), inactives show at the top dose activity change, negative = growth inhibition, actives largely listed as inhibitors; chicken DT40 Tdp1-/-;hTDP1 cells + 20 nM CPT, ATP luminescence, 48 h; further: nearly all actives have a fitted effect of over 55% in size
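Chicken DT40 Tdp1-/- cells stably complemented with human TDP1 were seeded at 400 cells/well in medium containing 20 nM camptothecin, exposed to pin-transferred compounds, and grown at 37 °C for at least 48 hr. Viability was read as ATP luminescence.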
The depositor's hits bear a star; i = inactive; ? = inconclusive; . = no result given; ! = not confirmed by another sample; [ ] = remark or other dose. The list is not random: actives were taken first. Their share in the collection is about 19%. The call rests on the fitted dose curve; in most records, active means well fitted curve in the direction sought with a large enough effect; inconclusive means small, poorly fitted or top-dose-only effect, or another doubt; inactive means no such curve, though single readings can be large; an effect the other way counts as inactive or inconclusive. Unless noted, on the % scale 0 is the no-effect control and ±100 the full control effect; potency means the concentration at half of the fitted maximal effect.

SMILES	HT1080-NT tox	KB-3-1 cytotox	TDP1 cell noCPT	HT1080 IDH1KD tx	KB-V1 MDR tox	DT40 TDP1 CPT
FC(F)(F)c1nc(-c2cccnc2)ncc1-c1nnnn1-c1ccccc1	-3%	i	16µM*	-14%	i	?
CCS(=O)(=O)c1ccccc1C(=O)N(Cc1cccnc1)c1nc2cc(C)c(C)cc2s1	.	.	23µM*	.	.	?
COCCNC(=O)C1(C)CCN(Cc2csc(-c3ccc(Cl)cc3)n2)C1 (stereo not drawn)	-12%	i	?	3%	?	?
COc1ccc(C)cc1NC(=O)N1CCN(c2cc(-c3noc(C)n3)ccc2C)CC1	.	i	23µM*	.	?	?
CCOC(=O)c1ccc(NC(=O)COCc2cc(-c3ccc4c(c3)OCO4)on2)cc1	.	i	-27%	.	i	-22%
Cc1noc(C)c1CCC(=O)NC1CCCN(Cc2ccc(CC(C)C)cc2)C1 (stereo not drawn)	-13%	?	15µM*	-24%	i	18µM*
Cc1nc(S(=O)(=O)N2CCN(c3ccc(Cl)cc3)CC2)cn1C	.	i	-12%	.	i	-23%
CCCC(=O)N1CCc2cc(OC)c(OC)cc2C1COc1ccccc1OC (stereo not drawn)	-6%	i	18µM*!	0%	i	?
CO[C@H]1CN(C)C(=O)c2cc(NC(=O)c3cc(C)on3)ccc2OC[C@@H](C)N(C(=O)C2CC2)C[C@H]1C	18%	i	-7%	12%	i	1%
O=C(Cc1cccs1)Nc1nnc(SCc2ccc(C(F)(F)F)cc2)s1	-15%	i	?	-2%	i	15µM*
CNC(=O)CN1C(=O)COc2ccc(S(=O)(=O)N3CCC(C)CC3)cc21	.	i	.	.	?	.
O=C(Cc1ccc(NC2=NC3CS(=O)(=O)CC3S2)cc1)NCc1ccc(Cl)cc1 (stereo not drawn)	7%	i	19%	-2%	i	8%
O=C(C[n+]1cnn(CC(=O)c2ccc(Cl)cc2Cl)c1)c1ccc([N+](=O)[O-])cc1	-15%	18µM*	?	-14%	i	?
COc1ccc(-c2nc(SCC(=O)NC3CCCC3)c(-c3ccc(F)cc3)[nH]2)cc1OC	.	i	?	.	i	?
O=C(NCc1ccco1)C1CCCN(c2ncnc3c2nc2n3CCCCC2)C1 (stereo not drawn)	10%	i	13µM*	6%	i	?
CCc1cccc(C)c1NC(=O)CN1CCCN(Cc2ccccc2Cl)S1(=O)=O	.	?	23µM*	.	i	?
CCOC(=O)C1=NN(c2cccc(C)c2)C2(S1)SC(C(C)=O)=C(C)N2c1ccccc1 (stereo not drawn)	0%	i	23%	-8%	i	1%
CCc1nc2ccc(C(=O)NCCNC(C)=O)cn2c1N(CC)CCOC	11%	i	-2%	27%	i	3%
Cc1cc(Br)cn2c(Cc3ccsc3)c(C(C)(C)C)nc12	1%	i	26µM*	-3%	i	?
Cn1cccc1/C=C1\SC(=Nc2ccc(O)cc2)NC1=O	0.52µM*	0.29µM*	0.023µM*	0.73µM*	i	0.041µM*
CCOC(=O)Cn1c(=O)oc2cc(S(=O)(=O)Nc3cc(OC)cc(OC)c3)ccc21	.	i	21µM*	.	i	16µM*
Cc1ncc2c(c1CNC(=O)c1cncs1)CCN(C(=O)c1ccc(C(F)(F)F)cc1)C2	.	.	-14%	.	.	-15%[9.04 µM]
Cc1cccc(CNC(=O)c2cnn(-c3nccc(-c4cccs4)n3)c2C(C)C)n1	.	.	?	.	.	-4%[9.04 µM]
CCOC(=O)CC1C(=O)NCCN1C1CCCC1 (stereo not drawn)	11%	i	3%	27%	i	0%
